The full list was thinned out, with hits kept by preference.
RMI FANCM FP = inhibitors of human RMI core complex binding to FANCM MM2 | AID 1159607 | Fluorescence polarization, RMI core complex with F-MM2 peptide; stronger effect = lower value | actives 0.58% (n = 70,000) | FP signal (polarization) at 33 µM; in the data active means FP signal below about 40
Starred values were filed as active, the others as inactive; ! = not active in a repeat.

SMILES | RMI FANCM FP
Cc1ccc2oc(=O)cc(CN3CCOCC3)c2c1 | 63
O=C(/C=C/c1ccc(Br)o1)/C=C/c1ccc(Br)o1 | 62
Nc1nc2[nH]c(=O)cnc2c(=O)[nH]1 | 50
O=C1N=c2ccccc2=CC1=Cc1sc(=S)n(Cc2ccccc2)c1O | 56
Cc1ccc(/C=c2\sc3nc(=O)c(C)nn3c2=O)o1 | 70
Cc1coc2ccccc2c1=O | 63
COc1cc2cc(=O)[nH]c(C)c2cc1OC | 50
O=C(Nc1nc(-c2ccc(Br)s2)cs1)c1ccc2ncsc2c1 | 26*
O=C(NN1C(=O)/C(=C\C=C\c2ccco2)SC1=S)c1ccc([N+](=O)[O-])cc1 | 21*
C=CCN1C(=O)/C(=C\c2cc(C)n(-c3ccc(F)cc3)c2C)C(C(=O)OC)=C1C | 31*
N#Cc1c(NC(=O)c2ccc(-c3ccccc3)cc2)sc2c1CCC2 | 72
Cc1ccc(CNC(=O)C(=O)NCCCN2CCOC(c3ccccc3)C2)cc1 (stereo not given) | 57
N#CCCSc1ccccc1NC(=O)c1ccc(Cl)s1 | 59
O=C(CC1S/C(=N\N=C2CCCCC2)NC1=O)Nc1ccc([N+](=O)[O-])cc1 (stereo not given) | 60
NC(=O)/C=C/c1ccco1 | 53
C=CCn1c(SCC(=O)c2cc(C)n(-c3ccc(C)c(C)c3)c2C)nc2scc(-c3ccc(F)cc3)c2c1=O | 86
O=C(Cc1csc(Nc2ccccc2)n1)Nc1nc2ccccc2s1 | 67
CC1(C)SC2C(NC(=O)C(N)c3ccccc3)C(=O)N2C1C(=O)O (stereo not given) | 60
Cc1ccc2oc(C(=O)O)cc(=O)c2c1 | 59
Brc1ccc(-c2ccc(Br)s2)s1 | 63
O=C(CCSc1nnc2scc(-c3ccccc3)n12)Nc1ccc(-c2nc3ccccc3s2)cc1 | 80
Cn1c(/C(C#N)=C/c2ccccc2[N+](=O)[O-])nc2ccccc21 | 46
COC(=O)CSc1nnc(-c2ccc(S(C)(=O)=O)cc2)o1 | 59
Cc1cc(NC(=O)C(=O)c2c[nH]c3ccccc23)n(-c2nc3c(c(=O)[nH]2)CCC3)n1 | 47
Cc1ccc(C)c(S(=O)(=O)N=C2C=C(Br)C(=O)c3ccccc32)c1 | -1*
SMILES | RMI FANCM FP
O=C(O)/C=C\C(=O)Nc1cccc2ccccc12 | -3*
COc1ccc(CN2CCN(C(c3ccc(F)cc3)c3ccc(F)cc3)CC2)c(OC)c1OC | 65
O=c1[nH]c2c(s1)C1c3ccccc3OCC1CS2 (stereo not given) | -9
Cc1ccc(S(=O)(=O)CCC(=O)Nc2sc3c(c2C(N)=O)CCC(C)C3)cc1 (stereo not given) | 83
N#CCc1ccc(NC(=O)c2ccccc2C(=O)O)cc1 | 56
O=C(Nc1csc(-c2ccc(Oc3ccc(-c4nc(NC(=O)c5nc6ccccc6s5)cs4)cc3)cc2)n1)c1nc2ccccc2s1 | 31*
CC(=O)Nc1ccc(OCC(O)COc2c(C)cccc2C)cc1 (stereo not given) | 60
Cc1nn(-c2nc(-c3ccc(F)cc3)cs2)c(C)c1CCC(=O)O | 64
O=C(Cc1ccccc1)NCCOc1ccc2nnc(-c3ccccc3)n2n1 | 69
O=C(Cn1cc(S(=O)(=O)c2ccccc2)c2ccccc21)Nc1ccccc1F | 71
COC(=O)c1ccccc1NC1=CC(=NS(=O)(=O)c2ccc(F)cc2)c2ccccc2C1=O | 57
CCN1C(=O)c2cccc3c(S(=O)(=O)NC4CCS(=O)(=O)C4)ccc1c23 (stereo not given) | 46
CN1C(=O)c2cccc(NC(=O)c3cccc(Cl)c3)c2C1=O | 73
O=C(/C=C/c1ccc(-c2cccc(Br)c2)o1)c1ccco1 | 77
Cc1cc(NC(=O)CN2CC3CC(C2)c2cccc(=O)n2C3)nc2c1c(=O)oc1ccccc12 (stereo not given) | 31*!
COc1cc2cc(CNc3ccc(C)cc3)c(=O)n(CC(=O)Nc3ccc(F)cc3F)c2cc1OC | 9*
N#Cc1c(-c2ccco2)c2c([nH]c1=O)-c1ccccc1OC2 | -3*
O=C(CSc1nccn2nc(-c3ccc(F)cc3)cc12)Nc1ccc2c(c1)OCO2 | 76
OC(c1ccccc1)c1nc2ccccc2[nH]1 (stereo not given) | 60
CCOc1ccccc1N1C(=O)CNC1=S | 55
c1ccc(-c2csc(-c3ccc(-c4ccccn4)s3)n2)cc1 | 71
C(=NCCc1ccccc1)c1ccccc1 | 49
O=C(Cc1ccc2c(c1)OCO2)N1CCCCC1 | 53
CC(C)(C)c1ccc(-n2cccc2)c([N+](=O)[O-])c1 | 48
O=S(=O)(N/N=C\c1cc(Br)ccc1O)c1ccccc1 | 59
Nc1c(C(=O)N2CCOCC2)sc(=S)n1-c1ccccc1F | 64

From PubChem
